Bioassay records deposited in PubChem BioAssay by several laboratories.
A selection: hits, their analogues and other compounds. The true share with any hit is near 2.5%.
Bim-Mcl-1: inhibitors of Bim-Mcl-1 interaction, human. inhibition, % at 10 µM. AID 1009. actives 0.1% (n = 190,000). Bead-based flow cytometry, Bim peptide-Mcl-1 binding. Q07820; in the data active means inhibition above about 40%;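 further: 0% = no compound tracer wells and 100% = peptide blocker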
Target sequence (Q07820 whole entry, looked up): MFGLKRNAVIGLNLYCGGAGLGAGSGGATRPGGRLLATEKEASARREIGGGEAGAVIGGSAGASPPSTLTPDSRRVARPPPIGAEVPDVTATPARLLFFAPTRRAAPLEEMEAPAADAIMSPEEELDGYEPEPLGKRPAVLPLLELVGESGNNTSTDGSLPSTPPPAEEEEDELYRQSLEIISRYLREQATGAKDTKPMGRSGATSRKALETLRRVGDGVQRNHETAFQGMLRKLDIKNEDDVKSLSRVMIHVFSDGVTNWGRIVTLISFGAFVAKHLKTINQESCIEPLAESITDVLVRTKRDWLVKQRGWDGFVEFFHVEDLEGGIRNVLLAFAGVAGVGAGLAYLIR
Mcl1-Noxa inh: Mcl-1/Noxa interaction inhibition. actives 1.5% (n = 220,000). inhibition, % at 21.7 µM. TR-FRET Mcl-1/Noxa peptide binding, 2 h. AID 1022;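 active means compounds that cut the protein-peptide binding signal by more than 50% relative to plate controls in a single-dose test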;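 further: His-tagged Mcl-1 with rhodamine Noxa BH3 peptide and terbium anti-His antibody; 0% = Mcl-1 plus Noxa peptide wells and 100% = peptide-only wells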
MCL1 BIM primary: disrupts human MCL1 binding to BIM-BH3 peptide | inhibition, % at 10.9 µM | actives 0.68% (n = 320,000) | GST-MCL1 / FITC-Bim-BH3 fluorescence polarization;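 active means inhibition above the mean inhibition of all tested compounds plus 3 SD, set per campaign, cut at about 40% in these data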;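 further: 0% = DMSO wells and 100% = unlabeled Bim-BH3 peptide control; higher means more loss of mP so more displacement of Bim peptide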
14-3-3 Bad PPI: disrupts binding of bovine 14-3-3 zeta to phospho-Bad peptide; inhibition, % at 21.7 µM; actives 0.71% (n = 220,000); TR-FRET 14-3-3zeta/Dy647-pBad peptide displacement, 1 h; P63103;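 active means inhibition above about 70%, limit read from the data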;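 further: 0% = full 14-3-3 plus peptide FRET controls and 100% = background without 14-3-3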
Target sequence (P63103 whole entry, looked up): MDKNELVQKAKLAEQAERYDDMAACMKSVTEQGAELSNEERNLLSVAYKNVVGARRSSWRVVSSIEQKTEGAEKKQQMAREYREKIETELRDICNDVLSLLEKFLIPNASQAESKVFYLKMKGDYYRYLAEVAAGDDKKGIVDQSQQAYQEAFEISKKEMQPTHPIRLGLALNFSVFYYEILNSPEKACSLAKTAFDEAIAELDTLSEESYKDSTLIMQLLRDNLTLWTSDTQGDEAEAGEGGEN
Mcl1-Bid inh: Mcl-1/Bid interaction inhibition. TR-FRET Mcl-1/Bid-Dy647 peptide binding, 1536-well. actives 0.97% (n = 220,000). Q07820. inhibition, % at 21.7 µM;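 active means compounds that cut the binding signal by more than half at the single screening dose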;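 further: His-tagged Mcl-1 with europium anti-His antibody binding Bid BH3 peptide; 0% = Mcl-1 plus peptide wells and 100% = peptide-only wells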
Numbers without * were called inactive; i = inactive; · = no result shown; [ ] = remark or other dose.

SMILES	Bim-Mcl-1	Mcl1-Noxa inh	MCL1 BIM primary	14-3-3 Bad PPI	Mcl1-Bid inh
CNC(=O)NC(=O)COC(=O)CCc1nc(=O)c2ccccc2n1C	-4	6	0	-7	-1
CCOc1ccccc1OCCn1nnc2ccccc21	0	-21	5	82*	-4
O=C(Nc1ccccc1)Nc1cccc2nsnc12	0	-4	6	-7	2
N=c1c(C(=O)NCc2ccco2)cc2c(=O)n3ccccc3nc2n1Cc1ccccc1	-1	46	48*	-13	-4
C[N+](C)(C)c1ccc(/C=N/Nc2nc(Cl)c(C#N)c(Cl)c2Cl)cc1	-4	37	-9	40	91*
FC(F)(F)c1ccc(/C=N/N2CCN(Cc3cccc4ccccc34)CC2)cc1	0	-5	1	-18	-71
CC1(C)CC(=O)C2=C(C1)N(c1cccc(O)c1)C1=C(C2)C(=O)CC(C)(C)C1	-2	20	74*	-5	-26
O=c1[nH]cc(O)c(=O)[nH]1	·	-2	2	-20	-40
CC1(C)Oc2ccc(C(=O)N3CCc4ccccc43)cc2N(CC(=O)N2CCCC2)C1=O	-1	-3	7	-2	-28
COc1cc(OC)c2c(c1O)OC(c1ccccc1)CC2=O (stereo not given)	-3	54*	32	12	-6
CC(=O)c1cccc(-n2nnnc2SCC(=O)Nc2ccccc2N2CCCCC2)c1	0	15	-4	-1	-17
O=C(CSc1nc(-c2ccc(F)cc2)nc2ccc(F)cc12)Nc1cccc(C(=O)O)c1	5	-11	1	-6	-16
NC(=O)COC(=O)c1c2c(nc3ccccc13)CCC2	0	57*	29	4	-31
COc1ccccc1NC(=O)N1CCCC1C(=O)Nc1nnc(C(C)C)s1 (stereo not given)	0	-5	3	78*[fluorescence artefact?]	7
Cc1ccc2cc(C(=O)O)c(C)nc2c1	-5	29	9	79*	34
COc1cccc(-c2nc(N3CCCC3)c3ccccc3n2)c1O	·	7	0	-2	-12
CC(C)C(=O)Nc1sc2c(c1C(N)=O)CCN(Cc1ccccc1)C2	·	·	-2	·	·
O=C(NCc1ccncc1)C12CC3CC(CC(Cl)(C3)C1)C2	·	·	-2	·	·
O=C(Nc1ccc(-c2nc3ccccc3o2)cc1)c1ccc(N2CCOCC2)c([N+](=O)[O-])c1	-1	16	2	5	6
CCOCCCNC(=O)C(NC(=O)c1ccc(NC(C)=O)cc1)c1ccc(C)cc1 (stereo not given)	-4	-6	1	8	-30
Cc1ccc(C2=NC(=O)/C(=C/c3cc(O)c(O)c(Br)c3)S2)cc1	1	95*	·	29	-4
COc1ccccc1OCCn1nnc2ccccc21	·	·	13	·	·
Cc1ccc(CNC(=O)c2ccc(-n3cccc3)cc2)cc1	3	81*	·	31	-61
O=C(Nc1ccc(N2CCCC2)cc1)c1ccc2ccccc2c1	11	74*	4	13	-34
Oc1ccc(-c2csc(Nc3ncccn3)n2)c(O)c1	-2	72*	5	8	41
SMILES	Bim-Mcl-1	Mcl1-Noxa inh	MCL1 BIM primary	14-3-3 Bad PPI	Mcl1-Bid inh
O=S1(=O)c2ccccc2N=NN1Cc1ccc(Cl)cc1	0	53*	10	9	40
CSc1nc(C)cc(OCC(=O)n2nc(C)cc2C)n1	1	9	-1	-3	99*
NC(=O)CC(NC(=O)c1ccccc1)C(=O)O (stereo not given)	·	·	-4	·	·
O=C(c1cc2cc(Br)ccc2oc1=O)N1CCCC1	0	-1	-2	6	-8
Cc1cc2cc(CNS(=O)(=O)c3ccccc3)ccc2n1C	6	10	47*	6	-28
O=C(NCC(c1ccco1)N1CCCCC1)c1cccc(S(=O)(=O)Nc2ccccc2Cl)c1 (stereo not given)	·	·	5	·	·
COc1cccc(C2(O)CCN(C(=O)C(C)C)CC2)c1	·	31	-2	2	-10
O=C1Nc2ccc(Br)cc2/C1=C/C(=O)c1ccc2c(c1)OCO2	·	105*	-8	61	72*
CC(C)(C)c1cc(C(c2cccnc2)N2CCN(CCO)CC2)cc(C(C)(C)C)c1O (stereo not given)	-11	42	11	8	55*
Cc1nn(Cc2ccccc2)c(Cl)c1C(=O)OC(C)C#N (stereo not given)	1	8	-8	5	-12
O=C(CN1CCN(C(c2ccccc2)c2ccccc2)CC1)N1CCOCC1	-6	29	3	73*	27
CCCSC1=N/C(=C\c2ccc([N+](=O)[O-])o2)C(=O)S1	1	79*	·	46	6
CCCNC(=O)c1c(CSc2ccccc2)noc1C(=O)NCc1ccccc1	·	1	2	0	-35
O=C(c1ccccc1)c1ccc2nc(N3CCN(C(=O)c4ccco4)CC3)c3nncn3c2c1	0	56*	8	1	6
Cc1cc2cc3c(cc2nc1SCC(=O)OC(C)C)OCCO3	-1	-2	-6	91*[fluorescence artefact?]	4
O=C(/C=C/c1ccco1)NC(=S)Nc1ccc(O)c(-c2nc3ccccc3s2)c1	-6	52*	15	22	59*
COc1ccc(Nc2nc(N)c([N+](=O)[O-])c(N3CCOCC3)n2)cc1	·	9	2	-14	-12
CCn1c(CS(=O)Cc2ccc(Cl)cc2Cl)nnc1SCc1c(Cl)cccc1Cl (stereo not given)	2	-16	-3	·	-62
O=C(O)C1CCCN1S(=O)(=O)c1ccc2[nH]c(=O)c(=O)[nH]c2c1 (stereo not given)	-2	0	-1	9	10
CCOC(=O)c1c(C)oc2ccc(O)c(CN3CCCCC3)c12	-1	-7	4	1	-23
O=S(=O)(NC1=NCCCCC1)c1cccs1	-1	15	2	6	-27
CCN(CC)CCCNc1oc(/C=C/c2ccccc2)nc1C#N	·	6	-4	1	-31
CC(=O)C1=C(C)NC(=O)NC1c1ccc(Cl)cc1 (stereo not given)	0	54*	4	2	-32
O=C1OC(C(=O)NCc2ccccc2)Cc2ccccc21 (stereo not given)	0	-1	4	74*	-30
O=C(O)c1ccc(OCc2cn3ccccc3n2)cc1	·	10	1	1	-28
O=C(Cc1cccs1)N/N=C/C=C\c1ccco1	-2	90*	39	-20	-17
